Test [1] is described as follows: Cytotoxicity counterscreen for inhibitors of SARS-CoV-2 cell entry (AID 1645845). For activity change, negative = cytotoxicity: % is set by controls: 0 for no effect and ±100 for the full control effect. Note: nearly all actives have a fitted effect of over 50% in size. The settings on record: outcome: dose series up to 57.1 µM unless noted. The method, boiled down: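 After a 15 min room-temperature ATPLite 1step step, luminescence reflected ATP remaining in HEK293-ACE2 cells exposed to compound for 1 h plus 48 h at 37 C, with percent activity set by cell and no-cell controls.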

Test [2] is described as follows: Primary qHTS to identify inhibitors of SARS-CoV-2 cell entry (AID 1645846). Note: nearly all actives have a fitted effect of over 45% in size. The conditions noted are these: SARS-CoV-2 pseudovirus cell entry assay, luminescence; activity change, negative = inhibition: at 57.1 µM (top of the series) unless noted. The method, boiled down: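 Data are normalized to wells receiving SARS-CoV-2-S pseudoparticles and those given bald particles. Entry signal was luciferase luminescence in stable hACE2 Expi293F cells, 48 hr post-infection, after 1 hr compound pretreatment.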

Results filed as inconclusive are left out. Calls of active or inactive are those of the source. Calls come from the whole dose curve.
Potency is the fitted concentration of half-maximal effect.

Consider `CC(C)(c1ccc(OCC(O)CO)cc1)c1ccc(OCC(O)CCl)cc1` (configuration not stated), for which the Potency entry in test [1] is “inactive”. In test [2], the activity change, negative = inhibition was -34.4%.
On to `Cn1cc(-c2nc(N[C@@H]3CCCC[C@@H]3N)c(F)c3c2C(=O)NC3)cn1`, for which the outcome in test [1] is “inactive [at 5.25 µM]”. The activity change, negative = inhibition in test [2] worked out at 4.2% [at 5.25 µM].
Regarding `Cc1cc(-c2cc(OC(=O)c3ccccc3)ccc2Cl)cc2nnc(Nc3ccc(OCCN4CCCC4)cc3)nc12`, in test [1], the Potency result is “inactive”. Moreover, in test [2], the activity change, negative = inhibition is -21.1% [at 27.1 µM].
Consider `CC(C)n1cc(-c2ccc3c(c2)N(C)CC3)c2c(NS(=O)(=O)c3ccn(C)n3)ccnc21`, for which, in test [1], the Potency result was “inactive”. In addition, in test [2], the activity change, negative = inhibition is -1.94%.
For `NCc1ccc(OCCCc2sc(-c3ccc4c(c3)/C(=N/Nc3nc5ccccc5s3)CCC4)nc2C(=O)O)cc1`, in that order: “inactive” and 1.79%.
For `COc1ccc(Cl)c(Nc2nc3ccccc3nc2NS(=O)(=O)c2cccc(NC(=O)C(C)(C)N)c2)c1`, in that order: “inactive” and -26.9%.
As to `CC(C)(O)C1CCC(Nc2ccc3ncc(-c4cccc(C(F)(F)F)c4)n3n2)CC1` (configuration not stated), the Potency result in test [1] was “inactive”. In addition, the activity change, negative = inhibition in test [2] is -18.1%.
In the case of `CCN(C(=O)c1ccccc1OC)c1cc2c(cc1N1CCNC[C@H]1C)n(C)c(=O)n2C`, in test [1], the Potency result is “inactive”. Moreover, in test [2], the activity change, negative = inhibition is -9.57%.
For `O=C(/C=C/c1ccc(/C=C/C(=O)Nc2ccc(C3=NCCN3)cc2)cc1)Nc1ccc(C2=NCCN2)cc1`, the activity change, negative = cytotoxicity in test [1] is -2.26% [at 5.25 µM] (inactive). Besides, in test [2], the activity change, negative = inhibition was -24.3% [at 5.25 µM].
Take `N=C1S/C(=C\c2ccc(-c3ccc4c(c3)C(=O)NC4=O)o2)C(=O)N1c1ccc(Br)cc1`: the Potency entry in test [1] was “inactive”. Also, the activity change, negative = inhibition in test [2] is -8.86% [at 27.1 µM].
With `COc1cc2c(NC3CCN(C4CCCCC4)CC3)nc(N3CCCN(C(C)C)CC3)nc2cc1OCCCN1CCCCC1`, the Potency in test [1] is 22.4 µM (active); in test [2], 11.2 µM (active).
The like results for `COc1cc(C)[nH]c(=O)c1CN1CCc2c(Cl)cc([C@H](OC)C3COC3)c(Cl)c2C1=O` were, in that order, “inactive” and “inactive”.
As to `COc1ccc(-n2cnc3cc(C(=O)N4CCCCC4)ccc32)cc1`, the Potency entry in test [1] is “inactive”. The activity change, negative = inhibition in test [2] worked out at 0.509%.
As for `CN1CCN(C(=O)[C@H]2[C@@H](C(=O)O)[C@H]3CC[C@@H]2O3)CC1`, the activity change, negative = cytotoxicity in test [1] is 2.39% [at 11.3 µM] (inactive). For the same compound, the activity change, negative = inhibition in test [2] is -6.02% [at 11.3 µM].
As to `Cc1nn(C)c(COc2ccc(N3CCN(S(=O)(=O)N(C)C)CC3)cc2)c1-c1cccc2c(CCCOc3cccc4ccccc34)c(C(=O)O)n(CCN3CCOCC3)c12`, the Potency result in test [1] was “inactive”. In addition, the activity change, negative = inhibition in test [2] is -18.4%.
On to `N#Cc1ccnc(Nc2cc(C3CCN(C4COC4)CC3)cc(N3CCC(F)(F)C3)n2)c1`, for which the values for the Potency in test [1] and in test [2] were 8.91 µM (active) and 3.16 µM (active), respectively.
With `NC(=O)c1cc(F)cc2c1C(=O)N(C1CCN(C3CCC(F)(F)CC3)CC1)C2`, in test [1], the Potency entry was “inactive”. The activity change, negative = inhibition in test [2] was -24%.
Turning to `Clc1cccc(-c2ccc(-c3nnc(CCCc4ccc5cccnc5n4)o3)cc2)c1`, the Potency result in test [1] and in test [2] was “inactive” in each case.
As to `COc1c(Nc2ncc(Cl)c(N[C@H]3[C@H](C(N)=O)[C@@H]4C=C[C@@H]3C4)n2)ccc2c1CCC(N1CCOCC1)CC2` (some centres not stated), in test [1], the Potency result was “inactive”. In test [2], the activity change, negative = inhibition was -55.4%.
For `Nc1cc(COc2c(Cl)cc(C[C@H](N)C(=O)O)cc2Cl)c2oc(-c3ccccc3)nc2c1`, in that order: “inactive” and -18.9%.
For the compound `CS(=O)(=O)c1ccc(-c2nnc(/C=C/c3nnc(-c4ccc(C#N)cc4)o3)n2-c2ccccc2Cl)nc1`, in test [1], the Potency entry is “inactive”. The activity change, negative = inhibition in test [2] was -12.6%.
For the compound `CCn1c(=O)c2c(nc(/C=C/c3ccc(OC)c(OC)c3)n2C)n(CC)c1=O`, the Potency result in test [1] and in test [2] was “inactive” throughout.
`C1=C/COCc2cc(ccc2OCCN2CCCC2)Nc2nccc(n2)-c2cccc(c2)COC/1`: the Potency is 7.08 µM (active) in test [1] and 3.16 µM (active) in test [2].
With `Cc1[nH]nc2ncc(C(=O)N3CCC[C@H]3c3ccc(Cl)cc3)cc12`, in test [1], the Potency entry was “inactive”. In addition, the activity change, negative = inhibition in test [2] is -17.3%.
The like results for `C=CCN1C[C@H](C(=O)N(CCCN(C)C)C(=O)NCC)CC2c3cccc4[nH]cc(c34)C[C@H]21` (some centres not stated) were, in that order, “inactive” and -15.3%.
Take `COc1ccc(-c2oc3ncnc(N)c3c2-c2ccc(NC(=O)Nc3cc(C(F)(F)F)ccc3F)cc2)cc1`: the Potency result in test [1] is “inactive”. The activity change, negative = inhibition in test [2] is 0.997%.
For `CN1C(=O)N[C@@H](Cc2c[nH]c3c(Cl)cccc23)C1=O`, in that order: “inactive” and 1.88%.
The like results for `COc1nc(N)nc2c1ncn2C1OC(CO)C(O)C1O` (configuration not stated) were, in that order, “inactive” and 1.29%.
As to `COc1ccc(-c2cc(C(O)C3CCCCN3)c3ccccc3n2)cc1` (configuration not stated), the figures for the Potency in test [1] and in test [2] were 14.1 µM (active) and 12.6 µM (active), respectively.
For `CCOCOC[C@H](C[C@H](C)C(=O)NO)NC(=O)c1ccc(Oc2ccccc2)cc1`, the Potency result in test [1] was “inactive”. Further, in test [2], the activity change, negative = inhibition was -23.9%.
For `Cc1nnc(C(C)C)n1C1CC2CCC(C1)N2CCC(NC(=O)C1CCC(F)(F)CC1)c1ccccc1` (configuration not stated), in that order: “inactive” and -24.8%.
`O=C(NCCCNC(=O)c1ccc[nH]c1=O)c1cc(-c2ccccc2)on1`: the Potency entry in test [1] and in test [2] was “inactive” each time.
Regarding `CNC(=O)c1c(C)oc2cc(Oc3ncnc4cc(OC)c(OC)cc34)ccc12`, the Potency result in test [1] and in test [2] was “inactive” throughout.
Turning to `C=CCN(/C=C1\C(=O)O[C@@H](COC)[C@]2(C)C1=C(O)C(=O)C1=C2[C@@H](OC(C)=O)C[C@]2(C)C(=O)CC[C@H]12)CC=C`, the Potency result in test [1] and in test [2] was “inactive” in each case.
Consider `O=C1CC(c2c[nH]c3ccc(F)cc23)C(=O)N1` (configuration not stated), for which the Potency result in test [1] is “inactive”. The activity change, negative = inhibition in test [2] worked out at 1.8%.
Take `COc1ccc(C(=O)N2CCN(C(=O)/C=C/c3ccc(Br)cc3)CC2)cc1`: the Potency result in test [1] is “inactive”. The activity change, negative = inhibition in test [2] is -2.12%.
In the case of `O=C(NCC(=O)N1CCCC1)Nc1ccc2cnccc2c1`, the Potency entry in test [1] is “inactive”. Also, in test [2], the activity change, negative = inhibition was -15.6%.
The like results for `CCc1c(-c2ccccc2C)nc2c(C#N)c[nH]n2c1=O` were, in that order, “inactive” and -14.3%.
For `N#C/C(=C(/N)Sc1ccc(N)cc1)c1ccccc1C(F)(F)F`, in that order: “inactive” and -16.8%.
With `Cc1cc(I)ccc1Nc1c(C(=O)NOCC2CC2)cc(F)c(F)c1F`, the Potency in test [1] was 17.8 µM (active); in test [2], 12.6 µM (active).
`C[C@H](Nc1ncnc2nc[nH]c12)c1cc2ccc(F)cc2nc1-c1ccccn1`: in test [1], the Potency entry is “inactive”. The activity change, negative = inhibition in test [2] was -9.43%.
With `CONC(=O)Nc1ccc(-c2sc3c(c2CN(C)C)c(=O)n(-c2ccc(OC)nn2)c(=O)n3Cc2c(F)cccc2F)cc1`, the Potency result in test [1] was “inactive”. The activity change, negative = inhibition in test [2] is -24.2%.
The like results for `O=C1S/C(=C\c2ccc(OCc3cccc(B(O)O)c3)cc2)C(=O)N1Cc1ccc(F)cc1` were, in that order, “inactive” and -28.4%.
The like results for `CO[C@H]1O[C@@H]2O[C@@]3(C)CC[C@H]4[C@H](C)CC[C@@H]([C@H]1C)[C@@]24OO3` were, in that order, “inactive” and -14.8%.
Take `CCC(=O)N1CCOc2c(cc(-c3cc(OC)cc(OC)c3)cc2C(=O)N[C@H]2CCCN(C)C2)C1`: the Potency entry in test [1] is “inactive”. The activity change, negative = inhibition in test [2] was -26.1%.
Take `COC1CCC(N2C(=O)CNc3ncc(-c4ccc(C(C)(C)O)nc4)nc32)CC1` (configuration not stated): the Potency in test [1] is 7.94 µM (active); in test [2], 15.8 µM (active).
With `O=C(NOCCO)c1ccc2cncn2c1Nc1ccc(I)cc1F`, the Potency result in test [1] is “inactive”. For the same compound, in test [2], the activity change, negative = inhibition was -11.2%.
With `C[C@@H]1N=C(N)NC(N(C)C)=N1`, the Potency result in test [1] is “inactive”. In addition, in test [2], the activity change, negative = inhibition was -14.7%.
As to `COc1cccc2c1c(O)c(C(=O)N(C)c1ccc(C(F)(F)F)cc1)c(=O)n2C`, the Potency entry in test [1] was “inactive”. In addition, in test [2], the activity change, negative = inhibition was -9.47%.
On to `CN[C@@H](C)C(=O)N[C@H](C(=O)N1CCC[C@H]1C(=O)Nc1sc(-c2ncco2)nc1-c1ccccc1)C1CCCCC1`, for which the Potency entry in test [1] and in test [2] was “inactive” each time.
As to `Cc1cc(Nc2cc(N)ncn2)c(=O)n2c1C(=O)NC21CCCCC1`, the Potency result in test [1] and in test [2] was “inactive” throughout.
For `CC(C)(O)c1coc(S(=O)(=O)NC(=O)Nc2c3c(cc4c2CCC4)CCC3)c1`, the Potency result in test [1] and in test [2] was “inactive” throughout.
For `CC1(C)O[C@@H]2C[C@H]3[C@@H]4CCC5=CC(=O)C=C[C@]5(C)[C@H]4[C@@H](O)C[C@]3(C)[C@]2(C(=O)CO)O1`, in test [1], the Potency entry was “inactive”. In test [2], the activity change, negative = inhibition was determined as 4.23%.
For `Cc1cc(-c2cnn3c(NCC4CC(C)(O)C4)cc(Oc4cccnc4)nc23)ccc1C(=O)NC1CC1` (configuration not stated), the activity change, negative = cytotoxicity in test [1] is 4.49% [at 5.25 µM] (inactive). Moreover, the activity change, negative = inhibition in test [2] was -11.3% [at 5.25 µM].
Consider `NCC(=O)Nc1cncc(-c2nn3c(=O)cc(N4CCNCC4)nc3s2)c1`, for which the Potency result in test [1] was “inactive”. For the same compound, the activity change, negative = inhibition in test [2] was -55.5%.
With `CCC(=O)O[C@]1(C(=O)CO)CC[C@H]2[C@@H]3CCC4=CC(=O)CC[C@]4(C)[C@H]3CC[C@@]21C`, the Potency result in test [1] and in test [2] was “inactive” throughout.
`O=C(/C=C/c1ccc2ccc(C(F)(F)F)cc2n1)c1ccncc1`: the Potency entry in test [1] was “inactive”. The activity change, negative = inhibition in test [2] was -5.32%.
With `Cc1cc(C)c2c(c1)[C@@H](N(Cc1cc(C(F)(F)F)cc(C(F)(F)F)c1)c1nnn(C)n1)CCCN2CC1CCC(C(=O)O)CC1` (some centres not stated), the Potency result in test [1] was “inactive”. The activity change, negative = inhibition in test [2] is -28%.
For `Cc1c(-c2cnccn2)ssc1=S`, in that order: “inactive” and 3.56%.
The like results for `O=C(/C=C/c1ccc(Cl)cc1)N1CCC2(CC1)CN(Cc1ccc(Cl)c(Cl)c1)C(=O)O2` were, in that order, “inactive” and 0.824%.
Take `Cc1ccc(Nc2cc(N[C@@H]3CCCC[C@@H]3N)nnc2C(N)=O)nc1C`: the Potency result in test [1] and in test [2] was “inactive” each time.

(Values after PubChem BioAssay (NCATS).)
